Reference: PubChem BioAssay AID652105 (National Center for Advancing Translational Sciences (NCATS), 2013)
The whole screen tested about 330,000 compounds, of which about 4,100 (1.2%) were called active. Roughly 2% stayed inconclusive and do not appear here. The calls were made as follows: active = max response of -50% or lower; inconclusive = between -30% and -50%; inactive = -30% or higher. The sample as a whole holds a higher share of actives than the screen did.
% is scaled to controls: 0 for no effect and ±100 for the full control effect.
Also: value at the top dose of about 77 µM.

The compounds below were run against Phosphatidylinositol 5-phosphate 4-kinase type-2 alpha (Homo sapiens) (UniProt P48426) (assay: qHTS for Inhibitors of phosphatidylinositol 5-phosphate 4-kinase (PI5P4K)). Conditions: PI5P4Kalpha enzyme, ADP-Glo luminescence, 60 min; active compounds read low.
Chain of Phosphatidylinositol 5-phosphate 4-kinase type-2 alpha (Homo sapiens) (P48426 whole entry, looked up): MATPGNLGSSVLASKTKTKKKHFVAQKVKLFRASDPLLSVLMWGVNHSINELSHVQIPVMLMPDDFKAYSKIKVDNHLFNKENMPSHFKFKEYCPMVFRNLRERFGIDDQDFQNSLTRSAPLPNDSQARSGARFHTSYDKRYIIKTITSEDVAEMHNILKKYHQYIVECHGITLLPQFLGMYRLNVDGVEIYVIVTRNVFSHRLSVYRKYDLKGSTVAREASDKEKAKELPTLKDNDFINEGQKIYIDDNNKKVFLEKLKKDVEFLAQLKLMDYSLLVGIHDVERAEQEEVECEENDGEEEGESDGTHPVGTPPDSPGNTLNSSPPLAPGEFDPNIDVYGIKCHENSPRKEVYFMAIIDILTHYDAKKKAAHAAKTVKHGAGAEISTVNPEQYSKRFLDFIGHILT
Procedure, shortened: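 Single end-point luminescence (ADP-Glo) quantified ADP from PI5P4Kalpha turnover; ATP 5 microM final, 1 h at RT, 0.1% CHAPS and 0.28 mM EGTA in HEPES pH 7.4.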
`COc1cc(OC)c(C(=O)NNC(=O)c2ccc(NS(=O)(=O)c3cccs3)cc2)cc1OC` was tested, and the max response was -9.62% (inactive). With `C=CCC[C@@H](CCCCC)OC(=O)/C=C/[C@@H](O)[C@H](O)C[C@H](O)CC=C` the max response was 17.3% (inactive). `COC(=O)c1ccc2nc(C3CCCCC3)c(Cc3cccc(F)c3)n2c1` was tested, and the max response was -0.596% (inactive). `N#CCc1c(C#N)c(N)nc(N2CCCC2)c1C#N` was tested, and the max response was -5.04% (inactive). For `C#Cc1ccc(NC(=O)C2(C)CCN2C(=O)Cc2ccc(-c3ccccc3)cc2)cc1` (configuration not stated), the max response was 26.3% (inactive). For `CCCCCn1nnnc1-c1nc2cc3ccccc3cc2[nH]c1=O`, the max response was -6.84% (inactive). With `COc1ccc(OC)c(CN2C(=O)CCC2(C)c2nnnn2Cc2ccccc2)c1` (configuration not stated) the max response was 2.57% (inactive). With `NS(=O)(=O)c1ccc(N=Nc2c(O)[nH]c3ccc(Br)cc23)cc1` the max response was -0.139% (inactive). With `N=c1c2c3c(sc2ncn1N)CCCC3` the max response was -4.92% (inactive). For `Cc1cc2nc(-c3ccc(F)cc3)c(Cc3ccsc3)n2c(C)c1Br`, the max response was 7.62% (inactive). With `Cc1ccc2nc(-c3ccco3)c(Cc3cccc(Cl)c3)n2c1` the max response was -20% (inactive). For `CC(=O)N(C1=C(Cl)C(=O)c2ccccc2C1=O)c1ccc(C(=O)O)cc1`, the max response was -81.9% (active). `CN1CCN(c2ccc3c(c2)OC[C@H](Cc2ccccc2)NS3(=O)=O)CC1` was tested, and the max response was 6.74% (inactive). For `COCCNc1nc(Nc2ccccc2Cl)c2sc(-c3ccccc3)cc2n1`, the max response was -2.99% (inactive). For `Cc1ccc2c(CN3CCN(S(=O)(=O)c4ccccc4C(F)(F)F)CC3)cc(=O)oc2c1`, the max response was -4.51% (inactive). In the case of `CC1=C(C(=O)OCc2ccccc2)C(c2ccc(C(F)(F)F)cc2)NC(=O)N1CCCCCC(=O)O` (configuration not stated), the max response is reported as -6.37% (inactive). `C=C1c2c(Cl)ccc(O)c2C(O)=C2C(=O)[C@]3(O)C(O)=C(C(N)=O)C(=O)[C@@H](N(C)C)[C@@H]3[C@@H](O)C12` (some centres not stated) was tested, and the max response was -76.5% (active). In the case of `O=c1c2ccccc2oc2nc(C3CCCCC3)n(Cc3ccco3)c(=O)c12`, the max response is reported as 0.643% (inactive). For `Cc1ccc(NC(=O)Cn2sc3ccccc3c2=O)cc1`, the max response was -87% (active). For `COC(=O)[C@]12CCCCC=C1N(Cc1ccco1)C(=O)[C@H](CC(=O)NCCCCc1ccccc1)C2`, the max response was 0.498% (inactive). In the case of `CC(=O)Nc1cc(-c2ccccc2N(C)C)cn2c(-c3ccc(F)c(Cl)c3)cnc12`, the max response is reported as -1.56% (inactive). For `CCOc1ccc2[nH]c(=S)sc2c1`, the max response was -59.6% (active). With `CCOc1ccc(CCN2C(=O)c3cccnc3C2=O)cc1OCC` the max response was -0.64% (inactive). In the case of `COc1ccc(OC)c2sc(NC(=O)C3COc4ccccc4O3)nc12` (configuration not stated), the max response is reported as 2.71% (inactive). In the case of `CCCc1[nH]nc2c1C(c1ccc(Br)s1)C(C#N)=C(N)O2` (configuration not stated), the max response is reported as -24.7% (inactive). For `O=C(Cc1ccc([N+](=O)[O-])cc1)NCCS(=O)(=O)N1CCN(c2ccccc2)CC1`, the max response was -2.51% (inactive). In the case of `C/C(=N\NC(=O)c1ccc2ccccc2c1)c1cccnc1`, the max response is reported as -3.12% (inactive). `CC1CCN(C(=O)COC(=O)CCC(=O)c2cccs2)CC1` was tested, and the max response was -4% (inactive). `CCCCc1c(-c2ccc(Cl)cc2)ncn1CCc1ccccc1OC` was tested, and the max response was 19% (inactive). For `N#Cc1c2c(c(-c3ccccc3)[nH]c1=O)CCCC2`, the max response was -4.1% (inactive). With `C#CCOCCOCCOCCNc1nc(N2CCN(C(=O)CCCCCCCCCCNC(=O)[C@H]([C@@H](C)CC)n3cc(CCCCN=C(N)N)nn3)CC2)nc(N2CCN(C(=O)CCCCCCCCCCNC(=O)[C@H](CO)n3cc(CCCSC)nn3)CC2)n1` the max response was -95.3% (active). With `O=C1c2ccccc2C(c2nc3ccccc3[nH]2)N1c1ccccc1` (configuration not stated) the max response was -0.58% (inactive). With `CC1=C(C(=O)N(C(C)C)C(C)C)CC(CC(=O)NCC2CCCCC2)C(=O)N1Cc1ccccc1` (configuration not stated) the max response was -7.86% (inactive). With `Cn1c(SCC(=O)Nc2ccc(Cl)cc2)nc(O)cc1=O` the max response was -57.1% (active). `Cc1ccc(CSc2nc(-c3ccccc3)c(C#N)c(=O)[nH]2)cc1` was tested, and the max response was -3.14% (inactive). With `CCCNC(=O)C1(C)CCN1C(=O)Cc1ccc(-c2ccccc2)cc1` (configuration not stated) the max response was -2.28% (inactive). For `O=C(COc1ccccc1Cl)Nc1ccc(C(=O)c2ccc(C(=O)O)cc2)cc1`, the max response was -70.5% (active). With `CC(C)Cn1cc(-c2cncc3nccn23)cn1` the max response was 1.47% (inactive). In the case of `O=C(NN=Cc1ccc(N2CCOCC2)cc1)c1cc2ccccc2cc1O`, the max response is reported as -58.2% (active). In the case of `CSc1ccc(CN2CCC2(C)C(=O)NCc2ccccc2Br)cc1` (configuration not stated), the max response is reported as 17.1% (inactive). For `O=C(COc1ccc(-n2cnnn2)cc1)Nc1ccccc1Cl`, the max response was -51.4% (active). In the case of `CSc1nnc(SCc2nc3sc(C(=O)O)c(C)c3c(=O)[nH]2)s1`, the max response is reported as -79.5% (active). With `COC(=O)[C@@]12C[C@@H](CC(=O)N3CCCCC3)C(=O)N(Cc3ccc4c(c3)OCO4)C1=CCC(C)(C)C2` the max response was -2.52% (inactive). With `COc1ccc(Br)cc1/C=N/NC(=O)c1cccc(S(=O)(=O)N2CCOCC2)c1` the max response was -4.11% (inactive). `CCOC(=O)[C@]12CCC=C1N(Cc1cccc3ccccc13)C(=O)[C@H](CC(=O)NCc1cccc(C(F)(F)F)c1)C2` was tested, and the max response was 11% (inactive). `CC(C)NC(=O)Nc1ccc2c(c1)C(=O)N([C@H](C)CO)C[C@H](C)[C@@H](CN(C)Cc1ccc(C(F)(F)F)cc1)OCCCC[C@@H](C)O2` was tested, and the max response was 10.4% (inactive). With `CCCCNC(=O)C[C@@H]1C[C@@]2(C(=O)OC)CC(C)(C)CC=C2N(Cc2ccco2)C1=O` the max response was 4.39% (inactive). In the case of `COc1cccc(-c2cnc3c(NC(C)=O)cc(-c4cc(F)ccc4OC)cn23)c1`, the max response is reported as 0.465% (inactive). With `Cc1cc(C(=O)N2CCCC2(C)C(=O)O)c(C)o1` (configuration not stated) the max response was -1.39% (inactive). In the case of `CC(=O)NCC(=O)N(Cc1ccco1)C1(C(=O)NC2CCCC2)CCCCC1`, the max response is reported as 1.69% (inactive). In the case of `CC(=O)Nc1ccc(S(=O)(=O)Oc2ccc(/C=N/N=C3/NC(=O)C(CC(=O)O)S3)cc2)cc1` (configuration not stated), the max response is reported as -65% (active). `C=CC(=O)Nc1ccc(Nc2ccnc(Nc3ccc(N4CCN(C)CC4)cc3)n2)cc1` was tested, and the max response was -68.9% (active). For `CCCCn1nnnc1C(c1cccc(OC)c1OC)N1CCN(C/C=C/c2ccccc2)CC1` (configuration not stated), the max response was 0.353% (inactive). With `O=C(CSc1nc2c(cnn2-c2ccc(F)cc2)c(=O)[nH]1)N1CCCCCC1` the max response was -3.16% (inactive). With `C#CCOCCOCCOCCNc1nc(N2CCN(C(=O)Cn3cc(CCO)nn3)CC2)nc(N2CCN(C(=O)Cn3cc(CCCN=C(N)N)nn3)CC2)n1` the max response was 1.27% (inactive). `O=C(CNC(=O)Cc1ccccc1)N=Nc1c(O)[nH]c2ccc(Br)cc12` was tested, and the max response was -6.57% (inactive). In the case of `Cc1ccc(NC2(C#N)C(=O)Nc3ccccc32)cc1` (configuration not stated), the max response is reported as -2.41% (inactive). With `COC(=O)C1=C(C)N(C)C(=O)NC1c1ccc([N+](=O)[O-])o1` (configuration not stated) the max response was -6.27% (inactive). With `COc1ccc(CCCNC(=O)C2Cc3c(-c4cccc(C(N)=O)c4)ccnc3O2)cc1` (configuration not stated) the max response was -10.3% (inactive). With `C#CCOc1ccc(/C=C2/C(=O)NN(c3ccccc3)C2=O)cc1OC` the max response was -22.1% (inactive). In the case of `O=S1(=O)CCN(C2CCCCCCCCCCC2)CC1`, the max response is reported as 7.96% (inactive). In the case of `COc1ccc(-c2cc(NC(C)=O)c3ncc(-c4cc(OC)c(OC)c(OC)c4)n3c2)cn1`, the max response is reported as -8.79% (inactive). With `COc1ccc(C(C#N)=C2C=CC(=NO)c3ccccc32)cc1` the max response was -8.83% (inactive). For `CCc1nc2c(OCc3ccc(Cl)cc3Cl)cccn2c1N(C)C(=O)C(C)C`, the max response was 2.81% (inactive). In the case of `OC[C@@H]1CN(C2CCCC2)C[C@H](n2cnc3c(NC4CCC4)ncnc32)O1`, the max response is reported as -2.43% (inactive). In the case of `COc1cc2c(=O)n(C)c3ccccc3c2cc1OC`, the max response is reported as 1.08% (inactive). `CCOc1ccccc1Nc1ccc(C(=O)O)cc1[N+](=O)[O-]` was tested, and the max response was -1.68% (inactive). With `O=C(Nc1ccc(Cl)c(C(F)(F)F)c1)C1Cc2c(-c3ccccc3Oc3ccccc3)ccnc2O1` (configuration not stated) the max response was 6.93% (inactive). With `CCS(=O)(=O)c1cc([N+](=O)[O-])c(Sc2ccccc2N)s1` the max response was -65.8% (active). For `Cc1ccc(/C=N/NC(=S)Nc2cccc(S(=O)(=O)N(C)C)c2)o1`, the max response was -3.83% (inactive). For `CC(C)C[C@H]1CNC(=S)N1C[C@H]1CCCN1C[C@H](Cc1ccc(O)cc1)N1C[C@H](Cc2ccc(O)cc2)N(CC2CCCCC2)C1=S`, the max response was -6.15% (inactive). `CC(=O)NCCc1nc2cc(NC(=O)c3ccccc3)ccc2n1C` was tested, and the max response was -3.2% (inactive). For `CCCCCn1nnnc1C1c2ccccc2C(=O)N1Cc1ccco1` (configuration not stated), the max response was -0.242% (inactive). For `O=C(O)c1ccc2c(=O)n3c(nc2c1)/C(=C/c1ccc(Cl)c([N+](=O)[O-])c1)CC3`, the max response was -16.4% (inactive). `N#Cc1c(-c2ccccc2)cc(-c2ccccc2)nc1SCC(=O)O` was tested, and the max response was -13.7% (inactive). In the case of `O=C1NC[C@H](CCCCN2CCN(CCc3ccccc3)C(=O)C2=O)N(CC2CCCCC2)C1=O`, the max response is reported as -2.74% (inactive). `CC(=O)Nc1cccc(-c2cc(NC=O)c3ncc(-c4ccc(F)c(Cl)c4)n3c2)c1` was tested, and the max response was -70.3% (active). With `CS(=O)(=O)c1ccc2nc(NC(=O)c3ccc(Cl)nc3)sc2c1` the max response was -8.02% (inactive). `OC[C@@H]1CN(Cc2ccncc2)C[C@H](n2cnc3c(N4CCN(c5ccccc5)CC4)ncnc32)O1` was tested, and the max response was 3.53% (inactive). With `COc1ccc(/C=C(\C#N)C(=O)OCC(=O)N(C)C2CCS(=O)(=O)C2)cc1` (configuration not stated) the max response was 4.63% (inactive). With `Cc1ccnc(SC2CC(=O)N(c3ccccc3)C2=O)n1` (configuration not stated) the max response was -1.33% (inactive). In the case of `Cc1cc(NC(=O)Nc2ccccc2[N+](=O)[O-])no1`, the max response is reported as -55.9% (active). With `CC(=O)c1ccc(-c2cnc3c(NC=O)cc(-c4cccc(NS(C)(=O)=O)c4)cn23)cc1` the max response was -83.7% (active). In the case of `CCCCCNC(=O)C1C(=O)Nc2ccccc2C(=O)N1C(C)(C)C` (configuration not stated), the max response is reported as -7.39% (inactive). `O=C(CSc1nnnn1C1CCCC1)N1CCCCC1` was tested, and the max response was 1.79% (inactive). `C=CS(=O)c1sc(Cl)c(N2CCOCC2)c1[N+](=O)[O-]` (configuration not stated) was tested, and the max response was -71.5% (active). `O=[N+]([O-])c1ccc(CN2CC(N3CCC(c4ccccc4)CC3)CS2(=O)=O)cc1` (configuration not stated) was tested, and the max response was 5.16% (inactive).
